Assay outcomes from PubChem BioAssay.
Compounds with a hit are over-represented: about 32% of the library has one in this group of screens.
CYP2C9 activ – increases human cytochrome P450 2C9 activity; recombinant CYP2C9, luciferin-H conversion, luminescence; hits give high values; factor 1 = untreated enzyme, 0 = blocked; 1.4% of 96,000 active; AID 1024; activation factor at 5 µM;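 active = activation factor of 2 or more for CYP2C9 at a 5 µM dose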;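 note: 0 = sulfaphenazole-blocked wells and 1 = vehicle-only wells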
CYP2C9 inhib – blocks human cytochrome P450 2C9. P11712. CYP2C9 Supersomes, luciferin-H conversion, luminescence. inhibition, % at 5 µM. 20% of 96,000 active. AID 777;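 active = blocking of liver enzyme CYP2C9 beyond about 50% at 5 µM, limit read from the data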
CYP2C19 activ – cytochrome P450 2C19 (human) activation; P33261; 96,000 tested, under 10 active; activation factor at 5 µM; recombinant CYP2C19, luciferin-H EGE luminescence; hits give high values; 0 = fully inhibited enzyme, 1 = untreated enzyme;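 active = activation factor of at least 2 at 5 µM in the primary screen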;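 note: 0 = wells with 2.5 mM tranylcypromine and 1 = vehicle-only wells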
Target sequence (P33261 whole entry, looked up): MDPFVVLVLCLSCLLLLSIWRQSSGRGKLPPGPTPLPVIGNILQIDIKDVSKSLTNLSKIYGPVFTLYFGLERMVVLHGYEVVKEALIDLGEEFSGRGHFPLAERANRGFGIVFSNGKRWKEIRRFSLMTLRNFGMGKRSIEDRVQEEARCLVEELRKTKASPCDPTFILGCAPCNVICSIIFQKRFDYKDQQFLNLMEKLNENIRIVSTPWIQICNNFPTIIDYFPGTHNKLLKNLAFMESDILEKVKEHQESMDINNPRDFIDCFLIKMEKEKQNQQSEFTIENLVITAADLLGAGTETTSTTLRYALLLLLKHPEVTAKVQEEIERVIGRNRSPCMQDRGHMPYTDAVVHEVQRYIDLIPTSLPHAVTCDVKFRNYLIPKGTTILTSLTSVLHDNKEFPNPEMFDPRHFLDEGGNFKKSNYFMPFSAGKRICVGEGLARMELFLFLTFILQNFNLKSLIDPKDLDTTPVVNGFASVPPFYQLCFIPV
PostGolgi yeast – growth inhibition of a yeast mutant, post-Golgi transport screen | post-Golgi transport phenotypic cell assay | inhibition, % at 10 µM | 0.9% of 98,000 active | AID 739;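 note: yeast cells grown in 1536-well plates; yeast grown about 18 h at 30C before absorbance read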
CYP2C19 inh – blocks human cytochrome P450 2C19; CYP2C19 Supersomes, luciferin-H EGE luminescence, 30 min; AID 778; 21% of 96,000 active; inhibition, % at 5 µM; P33261;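 active = CYP2C19 inhibition above a set limit at 5 µM in the primary screen, cut at about 50% in these data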;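 note: plate controls were negative control wells for no effect and 2.5 mM tranylcypromine positive control for full effect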
PostGolgi ctrl – growth of the yeast control strain, post-Golgi counter-screen. efflux-deficient yeast background strain, growth absorbance A615, 16 h. inhibition, % at 10 µM. 5% of 98,000 active
Starred values were filed as active, the others as inactive. Cut-off read from the data, not from the text of the source, unless noted: active = inhibition above about 30%; inactive = the rest.

Results for CCOc1ccc(CSC(=N)N)cc1[N+](=O)[O-] ?
CYP2C9 activ: 0.8; CYP2C9 inhib: 17; CYP2C19 activ: 0.9; PostGolgi yeast: 3; CYP2C19 inh: 9; PostGolgi ctrl: 4

Results for CCOC(=O)c1nnn(-c2nonc2N)c1COc1ccc(F)cc1 ?
CYP2C9 activ: 0.2; CYP2C9 inhib: 81*; CYP2C19 activ: 0.9; PostGolgi yeast: 5; CYP2C19 inh: 14; PostGolgi ctrl: 8

Results for COc1ccc2[nH]c(C)c(CCN3C(=O)C4C5C=CC(C5)C4C3=O)c2c1 (centres undefined) ?
CYP2C9 activ: 0.6; CYP2C9 inhib: 37; CYP2C19 activ: 0.1; PostGolgi yeast: 1; CYP2C19 inh: 94*; PostGolgi ctrl: 13

How did CCS(=O)(=O)NCC(c1cccnc1)N1CCN(c2ccccc2)CC1 (centres undefined) do in these assays?
CYP2C9 activ: 1; CYP2C9 inhib: 5; CYP2C19 activ: 0.7; PostGolgi yeast: -4; CYP2C19 inh: 33; PostGolgi ctrl: -12

Results for O=C(CCN1C(=O)c2ccccc2C1=O)NCc1ccco1 ?
CYP2C9 activ: 1.1; CYP2C9 inhib: -7; CYP2C19 activ: 1.1; PostGolgi yeast: 4; CYP2C19 inh: -15; PostGolgi ctrl: -12

How did Nn1cnc2sc3c(c2c1=O)CCC3 do in these assays?
CYP2C9 activ: 1.3; CYP2C9 inhib: -31; CYP2C19 activ: 1.3; PostGolgi yeast: -1; CYP2C19 inh: -25; PostGolgi ctrl: 8

What do the screens show for `CC(=O)NS(=O)(=O)c1ccc(NC(=O)c2ccc(Br)o2)cc1`?
CYP2C9 activ: 1.1; CYP2C9 inhib: -11; CYP2C19 activ: 1; PostGolgi yeast: -7; CYP2C19 inh: -2; PostGolgi ctrl: -3

What do the screens show for `Cc1ccc(-c2nnc(SCC(=O)N3CCN(c4ccccc4)CC3)o2)cc1`?
CYP2C9 activ: 0.7; CYP2C9 inhib: 27; CYP2C19 activ: 0.8; PostGolgi yeast: -1; CYP2C19 inh: 21; PostGolgi ctrl: -2

How did COc1cccc(C2NC(CC(C)C)(C(=O)O)C3C(=O)N(Cc4ccccc4)C(=O)C23)c1O (centres undefined) do in these assays?
CYP2C9 activ: 1; CYP2C9 inhib: -4; CYP2C19 activ: 1.1; PostGolgi yeast: -19; CYP2C19 inh: -8; PostGolgi ctrl: 1

What do the screens show for `CC1=C(C(=O)OCC2CCCO2)C(c2ccccc2OC(C)C)C2=C(CC(c3ccco3)CC2=O)N1` (centres undefined)?
CYP2C9 activ: 0.2; CYP2C9 inhib: 81*; CYP2C19 activ: 0; PostGolgi yeast: -7; CYP2C19 inh: 98*; PostGolgi ctrl: 24

Results for O=C(c1noc2c1CCc1ccccc1-2)N1CCCc2ccccc21 ?
CYP2C9 activ: 1.5; CYP2C9 inhib: -45; CYP2C19 activ: 0.5; PostGolgi yeast: 8; CYP2C19 inh: 52*; PostGolgi ctrl: 23

Results for COc1ccc(S(=O)(=O)NCCC(C)C)cc1C ?
CYP2C9 activ: 1.9; CYP2C9 inhib: -87; CYP2C19 activ: 0.2; PostGolgi yeast: 8; CYP2C19 inh: 85*; PostGolgi ctrl: 11

Results for CCOC(=O)C1CCN(c2cc(=O)n(C3CCCCC3)c(=O)[nH]2)CC1 ?
CYP2C9 activ: 0.8; CYP2C9 inhib: 15; CYP2C19 activ: 0.9; PostGolgi yeast: 4; CYP2C19 inh: 8; PostGolgi ctrl: -2

How did Cc1ccc(S(=O)(=O)C2(C(=O)N3CCCCC3C)CC2)cc1 (centres undefined) do in these assays?
CYP2C9 activ: 0.9; CYP2C9 inhib: 7; CYP2C19 activ: 0.3; PostGolgi yeast: -3; CYP2C19 inh: 72*; PostGolgi ctrl: 23

What do the screens show for `COc1ccc(S(=O)(=O)Nc2cc(C)ccn2)cc1OC`?
CYP2C9 activ: 1.7; CYP2C9 inhib: -70; CYP2C19 activ: 0.6; PostGolgi yeast: -6; CYP2C19 inh: 43; PostGolgi ctrl: 16

Results for COc1ccc(N(CC(O)CN2CCCCC2)S(=O)(=O)c2ccc(C)cc2)cc1 (centres undefined) ?
CYP2C9 activ: 0.9; CYP2C9 inhib: 10; CYP2C19 activ: 1.1; PostGolgi yeast: -1; CYP2C19 inh: -5; PostGolgi ctrl: 21

Results for CCN1CCCC1CNC(=O)c1cc2c(C)nc3ccccc3c2o1 (centres undefined) ?
CYP2C9 activ: 1; CYP2C9 inhib: -3; CYP2C19 activ: 1.1; PostGolgi yeast: 4; CYP2C19 inh: -14; PostGolgi ctrl: 4

How did CC1(C)CSC(=S)N1S(=O)(=O)c1ccccc1 do in these assays?
CYP2C9 activ: 0.7; CYP2C9 inhib: 31; CYP2C19 activ: 0.2; PostGolgi yeast: -3; CYP2C19 inh: 75*; PostGolgi ctrl: 12

What do the screens show for `COc1ccc2nc(NC(=O)CCN3C(=O)c4ccccc4C3=O)sc2c1`?
CYP2C9 activ: 0.8; CYP2C9 inhib: 18; CYP2C19 activ: 1; PostGolgi yeast: -5; CYP2C19 inh: -1; PostGolgi ctrl: 10

What do the screens show for `Cc1c(NC(=O)C(C)Sc2nc3ccccc3c(=O)n2CCO)c(=O)n(-c2ccccc2)n1C` (centres undefined)?
CYP2C9 activ: 0.4; CYP2C9 inhib: 58*; CYP2C19 activ: 0.9; PostGolgi yeast: -6; CYP2C19 inh: 15; PostGolgi ctrl: -6

Results for CCOC(=O)c1c(NC(=O)C2c3ccccc3Oc3ccccc32)sc(C(=O)N(CC)CC)c1C ?
CYP2C9 activ: 0; CYP2C9 inhib: 98*; CYP2C19 activ: 0.6; PostGolgi yeast: 0; CYP2C19 inh: 39; PostGolgi ctrl: 4

How did NC(=O)c1cc2n(n1)C(C(F)(F)F)CC(c1ccco1)N2 (centres undefined) do in these assays?
CYP2C9 activ: 1.2; CYP2C9 inhib: -17; CYP2C19 activ: 1.1; PostGolgi yeast: -7; CYP2C19 inh: -8; PostGolgi ctrl: 11

How did CCN1C(=O)/C(=C/N2CC(C)CC(C)C2)SC1=S (centres undefined) do in these assays?
CYP2C9 activ: 0.9; CYP2C9 inhib: 14; CYP2C19 activ: 0.7; PostGolgi yeast: 4; CYP2C19 inh: 32; PostGolgi ctrl: 9

Results for CCC1CCC/C1=N\NC(=O)c1cc(C)[nH]n1 (centres undefined) ?
CYP2C9 activ: 0.9; CYP2C9 inhib: 9; CYP2C19 activ: 0.8; PostGolgi yeast: -1; CYP2C19 inh: 20; PostGolgi ctrl: 6

How did Cc1ccc(SCc2[nH]nc3c2C2(C(=O)Nc4ccc([N+](=O)[O-])cc42)C(C#N)=C(N)O3)cc1 (centres undefined) do in these assays?
CYP2C9 activ: 0.5; CYP2C9 inhib: 52*; CYP2C19 activ: 0.7; PostGolgi yeast: -4; CYP2C19 inh: 34; PostGolgi ctrl: 36*

How did CN(c1ccc(C(=O)N2CCN(Cc3ccc4c(c3)OCO4)CC2)cc1)S(=O)(=O)c1ccccc1 do in these assays?
CYP2C9 activ: 0.1; CYP2C9 inhib: 94*; CYP2C19 activ: 0.2; PostGolgi yeast: -5; CYP2C19 inh: 79*; PostGolgi ctrl: 1

What do the screens show for `COc1ccc(CN(CC(=O)NCc2ccco2)C(=O)CCC(=O)Nc2ccccn2)cc1`?
CYP2C9 activ: 0.8; CYP2C9 inhib: 17; CYP2C19 activ: 0.9; PostGolgi yeast: -2; CYP2C19 inh: 5; PostGolgi ctrl: 0

What do the screens show for `COc1ccc(Cn2c(CCC(=O)Nc3ccc(CC#N)cc3)nc3cccnc32)cc1`?
CYP2C9 activ: 0.9; CYP2C9 inhib: 12; CYP2C19 activ: 1; PostGolgi yeast: -1; CYP2C19 inh: 4; PostGolgi ctrl: 6

What do the screens show for `CCc1ccc(-c2nc(CSCC(=O)NCCCN3CCCC3=O)c(C)o2)cc1`?
CYP2C9 activ: 0.1; CYP2C9 inhib: 88*; CYP2C19 activ: 0.9; PostGolgi yeast: -6; CYP2C19 inh: 14; PostGolgi ctrl: 16

What do the screens show for `Cc1nc2cc(-c3ccccc3)nn2c(C)c1CCC(=O)NCc1ccco1`?
CYP2C9 activ: 0.5; CYP2C9 inhib: 52*; CYP2C19 activ: 0.4; PostGolgi yeast: 8; CYP2C19 inh: 56*; PostGolgi ctrl: 13
